Measured values from PubChem BioAssay AID624417 (National Center for Advancing Translational Sciences (NCATS), 2012).
The campaign covered roughly 410,000 compounds. About 6,400 (1.6%) were called active. Entries that show only a call come without a potency. Not shown: some 20% with an inconclusive outcome. Calls follow the shape of the dose curve; as a rule, active = well fitted inhibition curve with a large enough effect; inconclusive = small, poorly fitted or top-dose-only effect; inactive = no such curve, though single readings can be large or run the other way. Only a selection was taken, and actives are over-represented in it overall.

target: Glucagon-like peptide 1 receptor (Homo sapiens) (UniProt P43220); experiment: qHTS of GLP-1 Receptor Inverse Agonists (Inhibition Mode); settings: HEK293 GLP-1R CRE-luciferase, luminescence, 24 h; series mostly up to 38.3 µM; also: nearly all actives have a fitted effect of over 55% in size
Sequence (P43220 whole entry, looked up): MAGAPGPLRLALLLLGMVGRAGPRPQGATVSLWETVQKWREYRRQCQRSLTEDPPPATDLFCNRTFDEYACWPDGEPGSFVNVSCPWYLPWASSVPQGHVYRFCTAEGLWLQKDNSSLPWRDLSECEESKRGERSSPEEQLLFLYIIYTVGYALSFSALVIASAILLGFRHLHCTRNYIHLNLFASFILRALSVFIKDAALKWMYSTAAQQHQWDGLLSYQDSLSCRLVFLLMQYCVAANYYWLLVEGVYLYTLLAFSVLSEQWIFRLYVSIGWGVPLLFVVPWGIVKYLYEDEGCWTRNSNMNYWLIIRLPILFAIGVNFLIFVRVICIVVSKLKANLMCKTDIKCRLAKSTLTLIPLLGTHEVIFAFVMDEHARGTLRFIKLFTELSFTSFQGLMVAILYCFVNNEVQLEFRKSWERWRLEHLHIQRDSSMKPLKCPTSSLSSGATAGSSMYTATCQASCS
Excerpt: The overall goal of this project was to develop a novel assay for discovering small molecule ligands for class B1 G protein-coupled receptors (GPCRs). Very few agonists (or inverse agonists in inhibition mode) with generally weak activity for this entire group of physiologically important receptors are known to date. To establish proof-of-principle that this critical bottleneck can be overcome with a suitable screening approach, our studies focused on the class B1 receptor for glucagon-like peptide-1 (GLP-1R), a potential therapeutic target for diabetes and neurodegenerative disease. The assay was developed using a cell-based functional readout. Toward this goal, stably transfected HEK293 cell clones were established that co-express (i) a cAMP-responsive luciferase reporter gene, and (ii) constitutively active GLP-1R that upon ligand interaction inhibit (inverse agonists) the luciferase activity. In addition, two control cell lines were developed: (i) one that express only the cAMP-responsive reporter gene to enable initial exclusion of GLP-1R independent effects of candidate probes; and (ii) one with the reported gene cloned with another constitutively active orphan receptor GPR119 to enable exclusion of GLP-1R independent inhibitor effects of candidate inverse agonists. To that end, this assay was optimized for 1536-well format and screened against the MLSMR. […] NIH Molecular Libraries Probe Production Network [MLPCN] NIH Chemical Genomics Center [NCGC] Grant: NS064851 PI Name: Martin Beinborn, Tufts Medical Center
Six ul of cell suspension (200 cells/uL in DMEM + 10% Nu serum + 1% pen-strep) is dispensed in a white solid 1536-well plate. The plates are incubated for 12 hours at 37 deg C at 5% CO2 followed by addition of 23 nL compounds. After 24 hr incubation at 37 deg C and 5% CO2, 3 uL of luciferase assay detection reagent is added. A luminescence read is obtained on the PerkinElmer Viewlux after 12 min incubation at room temperature.
Potency is read from the fitted curve at half-maximal effect.

Q: Which Potency does the source give for C[C@]12CCC3C(CC[C@H]4[C@H](O)[C@H](O)CC[C@]34C)C1CC[C@@H]2O (stereo not given in full) here?
A: The Potency was “inactive”.

Q: Which Potency does the source give for COC(=O)C[C@H]1CC[C@H]2NC[C@@H](O)COC[C@@H]2O1 here?
A: The Potency was “inactive”.

Q: CC1=C(C(=O)Nc2ccccc2)S(=O)(=O)CCO1 was tested. Which Potency did it give?
A: The Potency was 10 µM (active).

Q: For Cn1cc(/C=C/c2nc3ccccc3c(=O)n2-c2ccccc2)c2ccccc21, which Potency is on record?
A: The Potency was “inactive”.

Q: With c1ccc(N2Cc3ccccc3-n3nncc3C2)nc1 as the compound, how does the Potency read?
A: Its Potency is “inactive”.

Q: Which Potency does the source give for CC(=CCOc1ccc2ccc(=O)oc2c1)C1=CC(=O)C(C)(C)O1 here?
A: The Potency was 2.24 µM (active).

Q: With Cc1nc2ccc(N3CCN(C)CC3)cc2nc1C as the compound, how does the Potency read?
A: The Potency was “inactive”.

Q: O=Cc1cn(Cc2ccc(F)cc2Cl)c2ccccc12 was tested. Which Potency did it give?
A: Its Potency is 10 µM (active).

Q: With CC1C(=O)OC2CCN3CC=C(COC(=O)C(C)(O)C1(C)O)C23 (stereo not given) as the compound, how does the Potency read?
A: The Potency was “inactive”.

Q: Which Potency does the source give for Clc1ccc(Cl)c(Oc2ccc(Oc3nc(Cl)ccc3Cl)cc2)n1 here?
A: Its Potency is “inactive”.

Q: Which Potency does the source give for O=c1c2ccccc2nc(CBr)n1-c1ccc(Cl)cc1 here?
A: The Potency was “inactive”.

Q: With C[C@H]1CN([C@@H](C)CO)C(=O)CCCn2nncc2CO[C@H]1CN(C)C(=O)Oc1ccccc1 as the compound, how does the Potency read?
A: The Potency was “inactive”.

Q: For O=P(OC1=CCCCC1)(c1ccccc1)c1ccccc1, which Potency is on record?
A: Its Potency is “inactive”.

Q: Which Potency does the source give for COc1ccc(-c2nn(CCC#N)cc2C(=O)Nc2ccc(C(C)=O)cc2)cc1 here?
A: The Potency was “inactive”.

Q: COC(=O)C1=C(c2ccccc2OCc2ccccc2)C[C@@H]2CC[C@H]1N2C(=O)NCc1ccc(OC)cc1 was tested. Which Potency did it give?
A: The Potency was “inactive”.

Q: With O=C1NC(=O)C(CCOc2ccccc2)(CCc2ccccc2)C(=O)N1 as the compound, how does the Potency read?
A: Its Potency is “inactive”.

Q: For CCN1C(=O)NC(=O)C2(CCCC2)C1=O, which Potency is on record?
A: The Potency was “inactive”.

Q: With Cc1ccc(OC(=O)N(C)C[C@@H]2OCc3cnnn3CCCC(=O)N([C@H](C)CO)C[C@@H]2C)cc1 as the compound, how does the Potency read?
A: The Potency was “inactive”.

Q: With O=C(NC1CCCCC1)N1Cc2cc(N3CCCCC3)ccc2-n2nncc2C1 as the compound, how does the Potency read?
A: The Potency was “inactive”.

Q: For CC12CCC3C(CCC4CC(=O)CCC43C)C1CC(=NO)C2=O (stereo not given), which Potency is on record?
A: The Potency was “inactive”.

Q: For CC(=O)c1ccc(-c2ccc(Cn3c(C)nc4cc(N)c(C)nc43)cc2)cc1, which Potency is on record?
A: Its Potency is “inactive”.

Q: For C[C@]12CCCCC1=CC(=O)C1C2CC[C@@]2(C)C1C[C@@H](F)[C@@H]2O (stereo not given in full), which Potency is on record?
A: The Potency was “inactive”.

Q: With O=C1NC(=O)C(Cc2ccccc2)C(=O)N1 as the compound, how does the Potency read?
A: Its Potency is “inactive”.

Q: How did the Potency turn out when CCOC(=O)C1(Cc2ccc(Cl)cc2)CCN(C(C)CCn2cccn2)CC1 (stereo not given) was run?
A: Its Potency is 7.94 µM [GLP-1R form is constitutively active] (active).

Q: With CC1CNCCN1c1ccc(Cl)cc1 (stereo not given) as the compound, how does the Potency read?
A: The Potency was “inactive”.

Q: How did the Potency turn out when COC(=O)C1=C(c2ccc(-c3ccccc3)c(F)c2)C[C@@H]2CC[C@H]1N2C(=O)NCc1ccc(F)cc1 was run?
A: Its Potency is “inactive”.

Q: For CCOC(=O)[C@]12Cc3ccccc3[C@H]1N(C1CCCCC1)C(=O)c1cc(OC)ccc12, which Potency is on record?
A: The Potency was 5.62 µM (active).

Q: COC1=CC=C2[C@H]3Cc4ccc(OC)c5c4[C@@]2(CCN3C)C1O5 (stereo not given in full) was tested. Which Potency did it give?
A: The Potency was “inactive”.

Q: With CCC1(CC(C)c2ccccc2)C(=O)NC(=O)NC1=O (stereo not given) as the compound, how does the Potency read?
A: Its Potency is “inactive”.

Q: How did the Potency turn out when CC1=C(C(=O)Nc2ccccc2)SCCO1 was run?
A: Its Potency is “inactive”.

Q: For CCOC(=O)c1cccc(C2=C(CNC(=O)c3ccncc3)[C@H]3CC[C@@H](C2)N3Cc2ccccc2)c1, which Potency is on record?
A: Its Potency is “inactive”.

Q: For O=C(C1CCN(S(=O)(=O)c2ccc(Br)s2)CC1)N1CCN(c2ccccc2)CC1, which Potency is on record?
A: The Potency was “inactive”.

Q: Which Potency does the source give for COc1ccc(C2C=C(C)Oc3c2c(=O)oc2ccccc32)cc1OC (stereo not given) here?
A: The Potency was “inactive”.

Q: How did the Potency turn out when COc1ccc(C(=O)C2CCCN(Cc3ccc(C)s3)C2)cc1OC (stereo not given) was run?
A: The Potency was “inactive”.

Q: For COC(=O)C1=C(c2ccc(F)cc2OCc2ccccc2)C[C@@H]2CC[C@H]1N2C(=O)NCc1ccc(Cl)cc1, which Potency is on record?
A: The Potency was “inactive”.

Q: Which Potency does the source give for COc1cc(-n2c(=S)[nH]c3ccc(C)cc3c2=O)c(Cl)cc1Cl here?
A: The Potency was 12.6 µM (active).

Q: Which Potency does the source give for COc1cccc(C(=O)Nc2ccc(-c3cc(C(F)(F)F)nn3-c3ccccc3)cc2)c1 here?
A: Its Potency is 7.94 µM [GLP-1R form is constitutively active] (active).

Q: Which Potency does the source give for CC(C)CN1Cc2cc(N3CCCCC3)ccc2-n2nncc2C1 here?
A: Its Potency is “inactive”.

Q: O=C1C2(Cl)C3(Cl)C4(Cl)C(Cl)(Cl)C5(Cl)C3(Cl)C1(Cl)C5(Cl)C24Cl (stereo not given) was tested. Which Potency did it give?
A: Its Potency is 4.47 µM (active).

Q: How did the Potency turn out when O=c1c2ccccc2[nH]c(=S)n1-c1cccc(Cl)c1 was run?
A: Its Potency is “inactive”.

Q: CCCCOc1ccc(C(=O)N2CC(=O)Nc3ccc(Br)cc3C2c2ccc(F)cc2)cc1 (stereo not given) was tested. Which Potency did it give?
A: The Potency was 10 µM [GLP-1R form is constitutively active] (active).

Q: With CC(=O)Nc1cc(-c2cccc(CO)c2)cn2c(-c3cccc(C(F)(F)F)c3)cnc12 as the compound, how does the Potency read?
A: The Potency was “inactive”.

Q: With COC(=O)C1=C(c2cccc(OCc3ccccc3)c2)C[C@@H]2CC[C@H]1N2C(=O)NCc1ccc(Br)cc1 as the compound, how does the Potency read?
A: The Potency was 12.6 µM (active).

Q: How did the Potency turn out when CC=C(C)C(=O)OC1CCN2CC=C(COC(=O)C(O)(C(C)OC)C(C)(C)O)C12 (stereo not given) was run?
A: The Potency was “inactive”.

Q: Which Potency does the source give for CCn1cc(CN2CCCC(C(=O)c3cccc(C(F)(F)F)c3)C2)cn1 (stereo not given) here?
A: Its Potency is “inactive”.

Q: How did the Potency turn out when COc1ccc(NC(=O)N2Cc3ccccc3-n3nncc3C2)cc1 was run?
A: The Potency was “inactive”.

Q: With CCOc1ccc(CC(=O)NCCc2csc3nc(-c4ccccc4F)nn23)cc1 as the compound, how does the Potency read?
A: Its Potency is “inactive”.

Q: For O=C1C2CCN(CC2)C1(CO)CO, which Potency is on record?
A: The Potency was “inactive”.

Q: For Oc1ccc2c3c1OC1[C@H](O)CC[C@@]4(O)[C@@H](C2)N(CC2CC2)CC[C@]314 (stereo not given in full), which Potency is on record?
A: The Potency was “inactive”.

Q: Which Potency does the source give for C[C@H]1CN([C@@H](C)CO)C(=O)CCCn2nncc2CO[C@H]1CN(C)C(=O)Oc1cccc2ccccc12 here?
A: Its Potency is “inactive”.

Q: Which Potency does the source give for COc1ccc(NC(=O)c2cn(CCC#N)nc2-c2ccc([N+](=O)[O-])cc2)cc1 here?
A: Its Potency is “inactive”.

Q: O=c1c2ccccc2nc(/C=C/c2ccc(F)cc2)n1-c1ccccc1O was tested. Which Potency did it give?
A: Its Potency is “inactive”.

Q: How did the Potency turn out when Cc1ccc(S(=O)(=O)N(C)c2ccc(C(=O)NCC3(N(C)C)CCCCC3)cc2)cc1 was run?
A: The Potency was 3.16 µM [GLP-1R form is constitutively active] (active).

Q: O=C(CCN1CCCCC1)NCC(=O)Nc1ccc(Br)cc1C(=O)c1ccccc1 was tested. Which Potency did it give?
A: The Potency was “inactive”.

Q: With CCC(=O)OC(Cc1ccccc1)(c1ccccc1)C(C)CN(C)C (stereo not given) as the compound, how does the Potency read?
A: Its Potency is “inactive”.
